# Screening results from PubChem BioAssay.
# The list is not random: actives were taken first. Their share in the collection is about 7.9%.
# KB-3-1 tox – kills parental KB-3-1 adenocarcinoma cells. KB-3-1 viability, CellTiter-Glo ATP luminescence, 72 h. Potency, µM (highest dose often 46.1 µM), actives largely listed as cytotoxic. actives 1.4% (n = 400,000). AID 1347075; further: on the % scale 0 is the no-effect control and ±100 the full control effect; nearly all actives have a fitted effect of over 60% in size
#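 Luminescent ATP read-out (CellTiter-Glo) measures survival of drug-naive KB-3-1 cells after 72 h compound exposure at 37 °C. Titration series was screened from lowest to highest concentration, with DMSO vehicle plates as background controls.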
# HT1080 IDH1KD tx – kills HT-1080 cells with IDH1 knockdown; HT-1080 IDH1 knockdown viability, ATP luminescence, 48 h; Potency, µM (doses to about 46.1 µM), for the others: top-dose activity, negative = toxicity, most hits filed as cytotoxic; actives 2% (n = 360,000);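 further: 0% = DMSO wells and -100% = cell-free medium wells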
#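 % activity derives from luminescence (CellTiter-Glo), normalised to DMSO and no-cell wells. HT-1080-IDH1KD cells, 750/well, had 48 h compound exposure at 37 °C.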
# MCF10A rerep – DNA re-replication induction in MCF 10a cells; Potency, µM (series often up to 46.1 µM), for the others: at the top dose activity, positive = re-replication, hits mostly activators; actives 2.9% (n = 350,000); MCF 10A DNA re-replication, Hoechst nuclear intensity, 48 h; further: % of control where 0% means no effect; nearly all actives have a fitted effect of over 50% in size
# KB-V1 cytotox – KB-V1 MDR subline cytotoxicity. Potency, µM (series often up to 46.1 µM), most hits filed as cytotoxic. AID 1347076. KB-V1 MDR cells viability, CellTiter-Glo, 72 h. actives 3.4% (n = 400,000); further: on the % scale 0 is the no-effect control and ±100 the full control effect; nearly all actives have a fitted effect of over 60% in size
#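 KB-V1 MDR subline cells in DMEM (phenol-red free, 10% FBS) exposed to compounds in qHTS concentration series for 72 h at 37 degrees C. Viability read by CellTiter-Glo luminescence; concentration-effect curves fitted after normalization and correction.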
# HT1080NT lethal – kills 2HG-producing HT-1080-NT fibrosarcoma cells; Potency, µM (doses to about 46.1 µM), without a hit: at the top dose activity, negative = less viability, most hits filed as cytotoxic; HT-1080-NT fibrosarcoma viability, CellTiter-Glo ATP luminescence, 48 h; actives 1.6% (n = 360,000);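 further: NT is the 2HG producing partner of a matched IDH1 knockdown line; 0% = DMSO-treated cells and -100% = media-only wells without cells; nearly all actives have a fitted effect of over 55% in size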
#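 Luminescent CellTiter-Glo readout after 48 hours of compound exposure at 37 degrees C defined viability of HT-1080-NT cells. Activity was normalized to DMSO wells and cell-free media wells; concentration-response curves were fitted and assigned curve classes.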
# SW480 rerep – inducers of DNA re-replication in SW480 colon cancer cells. SW480 DNA re-replication, Hoechst DNA content imaging, 48 h. Potency, µM (titrated, usually from 46.1 µM), without a hit: top-dose re-replication activation, actives largely listed as activators. actives 1.8% (n = 340,000). AID 624297; further: % of control where 0% means no effect; nearly all actives have a fitted effect of over 55% in size
#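 Image-based DNA-content assay: after two days of treatment, nuclei were labelled with the DNA dye Hoechst and imaged, and hits were compounds raising the count of nuclei showing high fluorescence intensity.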
# * marks the source's active call; other numbers are inactive results; i = inactive; ? = inconclusive; . = no result shown; ! = not active in a repeat; [ ] = dose if it differs, or a comment. The call rests on the fitted dose curve; in most records, active means well fitted curve in the direction sought with a large enough effect; inconclusive means small, poorly fitted or top-dose-only effect, or another doubt; inactive means no such curve, though single readings can be large; an effect the other way counts as inactive or inconclusive. Potency means the concentration at half of the fitted maximal effect.
SMILES,KB-3-1 tox,HT1080 IDH1KD tx,MCF10A rerep,KB-V1 cytotox,HT1080NT lethal,SW480 rerep
CC(=O)c1ccc2c(c1)C1C(Cl)C(Sc3ccccc3[N+](=O)[O-])CC1C(C(=O)O)N2 (stereo unspecified),i,4.8%,-43.5%,10.3µM*,5.5%,1.1%
CN1C(=O)CC(=O)N(c2ccccc2)c2cc(Cl)ccc21,.,.,4.4%,.,.,-0.4%
Cc1ccc(S(=O)(=O)N2Cc3cc(-c4ccccc4)ccc3-n3nncc3C2)cc1,i,-6.9%,.,i,-12.6%,.
COc1ccc(CCNCc2ccc(F)cc2)cc1OC,i,-8.4%,5.3%,i,-2.3%,-1.1%
COc1ccccc1CN1CCCCC1c1cccnc1 (stereo unspecified),i,13.7%,24.1%,i,5.8%,-14.8%
CCc1nnc(NS(=O)(=O)c2ccc(N=Cc3c(O)n(-c4ccc(Cl)cc4)c(=O)[nH]c3=O)cc2)s1,i,?,-1.4%,i,7.4%,0.4%
CCCCCCn1c(N)c(C(=O)NCCN2CCOCC2)c2nc3ccccc3nc21,?,?,0.82µM*,?,?,20.6µM*
CN1CCC2(CC1)C(C#N)=C(N)NC(S)=C2C#N,i,3.5%,-1.7%,i,-2.0%,-1.4%
O=[N+]([O-])c1ccc(N2CCOCC2)c2c1no[n+]2[O-],?,5.17µM*,.,5.17µM*,5.17µM*,.
CC(=O)C1C(N2CC2)CC2C3CC=C4CC(O)CCC4(C)C3CCC21C (stereo unspecified),?,-6.0%,4.61µM*,?,-24.8%,23.1µM*
COc1ccc(C(c2nnnn2-c2c(C)cccc2C)N2CCC3(CC2)C(=O)NCN3c2ccccc2)cc1 (stereo unspecified),?,?,.,?,23.1µM*,.
CCCOP(=O)(OCCC)C(Nc1ccc(C(C)C)cc1)c1ccc([N+](=O)[O-])cc1 (stereo unspecified),?,?,?,11.6µM*,?,20.6µM*
COCCCNC(=O)c1c(NC(=O)c2ccccc2)n(Cc2ccccc2)c2nc3ccccc3nc12,i,-7.9%,?,i,-3.2%,1.3µM*
COc1ccc(C(=O)Nc2cc(Cl)ccc2C(=O)O)cc1,i,-7.1%,-19.8%,i,-8.2%,?
CSc1ccc(CN2CCN(C(=O)COc3ccc(C)cc3)CC2)cc1,i,-14.1%,?,i,-0.1%,4.0%
Cc1cccc(CNCCc2c[nH]c3ccccc23)c1,?,?,13.9%,i,14.6µM*,?
Cc1ccc(CN2C3CCCC2CC(NC(=O)Nc2cccc(F)c2)C3)cc1 (stereo unspecified),?,-20.0%,3.2%,i,?,16.7%
CCc1n[nH]c(CCN)n1,i,1.7%,-0.2%,i,0.2%,?
COc1cc2c(cc1OC)-c1c(OC)c(OC)cc3c1[C@H](C2)[N+](C)(C)CC3,i,0.4%,0.8%,i,0.7%,-6.5%
CC(C)(C)NCC1(CO)SC(N)=NC1=O (stereo unspecified),i,-0.2%,20.6µM*,i,-4.1%,?
C=C1C(C)C2C(Cc3ccccc3)NC(=O)C23OC(=O)/C=C/C(O)CCCC(C)C/C=C/C3C1O (stereo unspecified),?,8.2µM*,6.51µM*,?,?,9.2µM*
Cn1c(O)c(C=NCCc2c[nH]c3ccccc23)c(=O)n(C)c1=O,i,-3.4%,-2.9%,?,-0.6%,-1.1%
Cc1cccc(CCNCc2cc3ccc(C)cc3[nH]c2=O)c1,i,-10.2%,?,i,-11.7%,13.3%
Cc1cc(NC(=O)COC(=O)c2c(C)nn(Cc3ccccc3)c2Cl)no1,i,-13.4%,8.7%,i,-6.0%,0.9%
CN1CCC(O)(c2ccccc2)C2CCCC21 (stereo unspecified),i,-2.2%,1.9%,i,17.3%,-2.2%
SMILES,KB-3-1 tox,HT1080 IDH1KD tx,MCF10A rerep,KB-V1 cytotox,HT1080NT lethal,SW480 rerep
COC(=O)C1=C(c2cccc(OCc3ccccc3)c2)C[C@@H]2CC[C@H]1N2C(=O)NCCCOC(C)C,i,-4.0%,-2.1%,?,-7.0%,1.4%
O=c1[nH]c(N2CCN(Cc3ccc4c(c3)OCO4)CC2)nc2c1CCC2,i,-12.1%,-1.5%,i,-8.1%,1.9%
Oc1cc2c(cc1O)[C@H]1c3ccccc3CN[C@@H]1CC2,i,.,.,?,.,.
COC(=O)[C@@H]1[C@@H](C(=O)OC)C2(c3ccccc3-c3ccccc32)N(c2ccc(Cl)cc2)N1C#N,?,5.8µM*,7.08µM*,?,4.61µM*,9.2µM*
O=C1/C(=C/c2ccncc2)N2CCC1CC2,i,-17.6%,19.0%,i,-1.3%,?
Cc1cccc(C)c1-n1nnnc1C(c1ccccc1OC(F)(F)F)N1CCC(n2c(=O)[nH]c3ccccc32)CC1 (stereo unspecified),23.1µM*,-1.1%,.,i,17.3%,.
O=c1[nH]c(=O)n(Cc2ccccc2Cl)c(O)c1/C=C1/C=CC=N1,23.1µM*,5.8µM*,6.51µM*,i,4.11µM*,14.6µM*
Cc1c2cnn(CC(=O)N3CCC4(CC3)OCCO4)c(=O)c2c(C)n1Cc1ccccc1F,i,-3.8%,0.0%,i,0.6%,-1.4%[9.22 µM]
CC(=O)OC1CC(OC2C(O)CC(OC3C(O)CC(OC4CCC5(C)C(CCC6C5CCC5(C)C(C7=CC(=O)OC7)CCC65O)C4)OC3C)OC2C)OC(C)C1OC1OC(CO)C(O)C(O)C1O (stereo unspecified),?,0.0517µM*,15.2%,0.411µM*,0.082µM*,0.92µM*
Cc1cc(C)n(-c2ccc(NN=C(C#N)C#N)cc2)n1,i,?,?,i,9.0%,113.3%
O=C1/C(=C/c2ccc(N(CCCl)CCCl)cc2)Cc2ccccc21,i,.,.,i,.,.
COC(=O)C1=C(c2ccc(-c3ccccc3)c(F)c2)C[C@@H]2CC[C@H]1N2C(=O)NCCOc1ccccc1Cl,?,-16.5%,1.2%,20.6µM*,-24.9%,?
Cc1nc2cc(C(F)(F)F)ccc2n1C1CCN(Cc2nnnn2CCc2ccccc2)CC1,?,?,?,?,18.4µM*,-2.0%
O=C1NCN(c2ccccc2)C12CCN(C(CCc1ccccc1)c1nnnn1C1CCCCC1)CC2 (stereo unspecified),?,25.9µM*,.,?,?,.
O=C1C2CC=CCC2C(=O)N1SC(Cl)(Cl)Cl (stereo unspecified),.,.,4.22µM*,.,.,6.68µM*
Oc1ccc(-c2csc(-c3ccccc3)n2)cc1O,?,10µM*,1.8%,14.6µM*,11.2µM*,-6.6%
